The structures appear in SMILES notation. Unmarked numbers belong to inactive results. Calls of active or inactive are those of the source. No stated cut-off is given here; in the data, active means inhibition above about 33%; inactive means the rest.

This test can be described thus: compounds suppressing VP16-driven luciferase signal – cell-based, luminescence, high throughput, counter-screen for LRH-1 inverse agonist project (AID 651615). The note with it: Gal4-VP16 luciferase reporter cells, at 3.6 µM, active compounds read high.
The term inhibition denotes the relative decrease from the control value, in per cent. Consider `Nc1cc2ccncc2c2ccccc12`, for which the inhibition is 72.3% (active). In the case of `Cc1ccc2oc(/N=C(\N)NC(=O)C(C)(C)C)nc2c1` it was 61.7% (active); in that of `COC1=CC(=O)c2c(ccc3ncnc(N)c23)C1=O`, 82.1% (active). The same measure for `CC(C)(C)C(=O)/C(=C/c1ccncc1)n1cncn1`: 69.2% (active); for `O=c1c2ccccc2oc2cc(C#CC3(O)CCCCC3)ccc12`: -40.4%. As for `Cc1cc(C(=O)CN2C(=O)c3ccccc3S2(=O)=O)c(C)n1CC1CCCO1` (stereo unspecified), the inhibition was 68.2% (active). In the case of `CC(C)(C)OC(=O)NCCCCCc1cn([C@@H](CO)C(=O)NCCCCCCCCCCC(=O)N2CCN(C(=O)OC(C)(C)C)CC2)nn1`, the inhibition is 80.6% (active). The same measure for `Clc1ccc(-n2ncc3c(N4CCCCCC4)ncnc32)cc1`: 43% (active). In the case of `CC(=O)NC(c1ccc(C(C)C)cc1)c1ccc2cccnc2c1O` (stereo unspecified) it was 75% (active); in that of `Cc1ccc(C(=O)N/N=C/c2c(O)ccc3ccccc23)cn1`, 83.8% (active). In the case of `CCOc1cc(CNc2ccc3c(c2)OCCO3)cc(Br)c1OC` it was -1.87%; in that of `COc1cccc(-c2nnc3n2N=C(C(C)(C)C)CS3)c1`, 75.4% (active); in that of `Cc1ccc(C(=O)N/N=C/c2ccc([N+](=O)[O-])s2)cc1`, 52.3% (active).

With `C=C1C(=O)C2=CC1CCC(=O)C1(C)CCC(OC(C)=O)C(C)(C)C1CC2O` (stereo unspecified), the inhibition was 56.1% (active).

Turning to `COc1cccc(N2CCN(c3ncnc4c3cnn4-c3ccc(C)cc3C)CC2)c1`, the inhibition is 90.2% (active). In the case of `COc1cc(NC(=O)COc2cc(O)c3c(c2)OC(C)(C)CC3=O)cc(OC)c1OC` it was 64.6% (active).

Source of the values: PubChem BioAssay.
